Assay [1] concerns Nanoluciferase (engineered Oplophorus gracilirostris luciferase). Put plainly: Primary Nanoluciferase (NLuc) qHTS assay for identification of artifact compounds. (AID 1845222).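 Note: NLuc secreted into diluted conditioned medium of S16 cells.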 Summed up: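 Using secreted nanoluciferase in S16 culture medium (0.22 um filtered, 1:55 dilution), compounds were preincubated 15 min at RT. Signal was generated with Nano-Glo reagent (1:100) over 5 min.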

Assay [2] is described as follows: Primary redox qHTS assay for identification of artifact compounds. (AID 1845223). Summed up:
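Redox-cycling detection via DTT (250 uM final) oxidation coupled to Amplex Red (25 uM)/HRP (250 mU/mL) in HBSS. 15 min preincubation plus 30 min after DTT, room temperature. Ex/Em 525/598 nm; 4-parameter Hill fit against DMSO and 10 uM DA3003.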
For orientation: qHTS replaces the single test concentration by a dilution series.

Assay [3] in a line: Quantitative High-Throughput drug screen in 47 multiple myeloma cell lines against the NCATS MIPE library collection: FR4_PLB cell viability assay (AID 1918924; note: nearly all actives have a fitted effect of over 35% in size; note: potency is the fitted concentration of half-maximal effect). In short, it runs like this: (§1)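 qHTS of the MIPE 4.0 collection: 500 myeloma cells/well, 48 h drug exposure at 37C in 5% CO2, then CellTiter-Glo for 5 min at room temperature before luminescence reading.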
Assay [4] can be described thus: Quantitative High-Throughput drug screen in 47 multiple myeloma cell lines against the NCATS MIPE library collection: Delta47_JCRB cell viability assay (AID 1918925; note: nearly all actives have a fitted effect of over 45% in size; note: potency is the fitted concentration of half-maximal effect). In short, it runs like this: (§2)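 Luminescent ATP measurement with CellTiter-Glo gives viability, scaled between DMSO-only wells (100%) and media-only wells (0%). Cells, 500 per well, faced library compounds for 48 hours at 37C.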

Assay [5] is described as follows: Quantitative High-Throughput drug screen in 47 multiple myeloma cell lines against the NCATS MIPE library collection: EJM_DSMZ cell viability assay (AID 1918926; note: nearly all actives have a fitted effect of over 30% in size; note: potency is the fitted concentration of half-maximal effect). In short, it runs like this: as §2
Assay [6] can be described thus: Quantitative High-Throughput drug screen in 47 multiple myeloma cell lines against the NCATS MIPE library collection: AMO1_DSMZ cell viability assay (AID 1918927; note: nearly all actives have a fitted effect of over 30% in size; note: potency is the fitted concentration of half-maximal effect). In short, it runs like this: as §2
The nature of assay [7]: Quantitative High-Throughput drug screen in 47 multiple myeloma cell lines against the NCATS MIPE library collection: ARP1_JJKsccF8 cell viability assay (AID 1918928; note: nearly all actives have a fitted effect of over 40% in size; note: potency is the fitted concentration of half-maximal effect). Summed up: (§3)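 Each line was plated at 500 cells/well and treated 48 h with library drugs. Viability came from CellTiter-Glo luminescence relative to DMSO and cell-free medium controls.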
Assay [8] is described as follows: Quantitative High-Throughput drug screen in 47 multiple myeloma cell lines against the NCATS MIPE library collection: Karpas620_DSMZ cell viability assay (AID 1918959). Note: nearly all actives have a fitted effect of over 30% in size. Note: potency is the fitted concentration of half-maximal effect. Summed up: as §1
A short description of assay [9]: Quantitative High-Throughput drug screen in 47 multiple myeloma cell lines against the NCATS MIPE library collection: KHM11_PLB cell viability assay (AID 1918962). Note: nearly all actives have a fitted effect of over 35% in size. Note: potency is the fitted concentration of half-maximal effect. In short, it runs like this:
as §1

The nature of assay [10]: Quantitative High-Throughput drug screen in 47 multiple myeloma cell lines against the NCATS MIPE library collection: INA6_PLB cell viability assay (AID 1918965; note: nearly all actives have a fitted effect of over 55% in size; note: potency is the fitted concentration of half-maximal effect). Summed up:
as §2

A short description of assay [11]: Quantitative High-Throughput drug screen in 47 multiple myeloma cell lines against the NCATS MIPE library collection: JJN3_DSMZ cell viability assay (AID 1918966; note: potency is the fitted concentration of half-maximal effect; nearly all actives have a fitted effect of over 50% in size). Summed up:
as §2

Assay [12] can be described thus: Quantitative High-Throughput drug screen in 47 multiple myeloma cell lines against the NCATS MIPE library collection: H1112_PLB cell viability assay (AID 1918967; note: nearly all actives have a fitted effect of over 30% in size; note: potency is the fitted concentration of half-maximal effect). Summed up: as §2
Assay [13] can be described thus: Quantitative High-Throughput drug screen in 47 multiple myeloma cell lines against the NCATS MIPE library collection: Karpas25_ECACC cell viability assay (AID 1918968; note: potency is the fitted concentration of half-maximal effect; nearly all actives have a fitted effect of over 35% in size). In short, it runs like this: as §2
The nature of assay [14]: Quantitative High-Throughput drug screen in 47 multiple myeloma cell lines against the NCATS MIPE library collection: KMS12BM_JCRB cell viability assay (AID 1918971). Note: nearly all actives have a fitted effect of over 35% in size. Note: potency is the fitted concentration of half-maximal effect. Summed up:
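Steps: seed 500 cells per well; pin-transfer MIPE 4.0 library; incubate 48 h at 37C, 5% CO2, humidified; add CellTiter-Glo, 5 min room temperature; read luminescence.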

Assay [15] is described as follows: Quantitative High-Throughput drug screen in 47 multiple myeloma cell lines against the NCATS MIPE library collection: ARD_JJKsccE7 cell viability assay (AID 1918929; note: potency is the fitted concentration of half-maximal effect). Summed up:
as §2

Assay [16] in a line: Quantitative High-Throughput drug screen in 47 multiple myeloma cell lines against the NCATS MIPE library collection: KMM1_JCRB cell viability assay (AID 1918960). Note: nearly all actives have a fitted effect of over 30% in size. Note: potency is the fitted concentration of half-maximal effect. Summed up: as §3
A short description of assay [17]: Quantitative High-Throughput drug screen in 47 multiple myeloma cell lines against the NCATS MIPE library collection: Karpas417_ECACC cell viability assay (AID 1918961). Note: potency is the fitted concentration of half-maximal effect. Conditions: Karpas417 myeloma viability, CellTiter-Glo ATP luminescence, 48 h; viability (% of DMSO): at 45.8 µM (top of the series). In short, it runs like this: as §2
Background: In ATP-based viability assays light output follows the ATP content of the culture.

Assay [18] is described as follows: Quantitative High-Throughput drug screen in 47 multiple myeloma cell lines against the NCATS MIPE library collection: JIM3_ECACC cell viability assay (AID 1918963; note: nearly all actives have a fitted effect of over 35% in size; note: potency is the fitted concentration of half-maximal effect). In short, it runs like this:
as §1

Assay [19] in a line: Quantitative High-Throughput drug screen in 47 multiple myeloma cell lines against the NCATS MIPE library collection: KMS27_JCRB cell viability assay (AID 1918970). Note: nearly all actives have a fitted effect of over 30% in size. Note: potency is the fitted concentration of half-maximal effect. In short, it runs like this:
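Myeloma cells (500 per well) were exposed to MIPE 4.0 compounds for 48 h at 37 °C, 5% CO2; viability was read as ATP luminescence with CellTiter-Glo, normalized to DMSO-only (100%) and media-only (0%) wells.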

Assay [20] can be described thus: Quantitative High-Throughput drug screen in 47 multiple myeloma cell lines against the NCATS MIPE library collection: JIM1_ECACC cell viability assay (AID 1918964; note: potency is the fitted concentration of half-maximal effect). Summed up: as §2

Unmarked numbers belong to inactive results. Records with an inconclusive call do not appear. Calls of active or inactive are those of the source. Calls come from the whole dose curve; as a rule, active = well fitted curve in the direction sought with a large enough effect; inconclusive = small, poorly fitted or top-dose-only effect, or another doubt; inactive = no such curve, though single readings can be large; an effect the other way counts as inactive or inconclusive.

As for `COc1cc(Nc2c(C#N)cnc3cc(OCCCN4CCN(C)CC4)c(OC)cc23)c(Cl)cc1Cl`, the outcome in [1] and in [2] was inactive. Besides, the Potency in [3] was 23.5 µM (active); in [4], 3.72 µM (active); in assay [5], 23.5 µM (active); in assay [6], 8.33 µM (active); in [7], 18.7 µM (active); in assay [8], 11.8 µM (active). Also, the Potency in [9] is 5.26 µM (active); in assay [10], 418 nM (active); in assay [11], 18.7 µM (active); in assay [12], 9.35 µM (active); in [13], 1.05 µM (active); in [14], 14.8 µM (active).
Regarding `COCCCOc1ccnc(CS(=O)c2nc3ccccc3[nH]2)c1C` (configuration not stated), the compound was called inactive in [1] and in [2]. Moreover, the Potency result in [3], in [4], in assay [5], in assay [6], in [15] and in assay [8] was “inactive” in each case. The Potency result in assay [16], in [17], in assay [9], in [18], in assay [10] and in assay [12] was “inactive” in each case. For the same compound, the Potency result in [19] and in assay [14] was “inactive” each time.
As for `C=C(c1ccc(C(=O)O)cc1)c1cc2c(cc1C)C(C)(C)CCC2(C)C`, the outcome in assay [1] and in [2] was inactive. Further, the Potency result in assay [5], in [7], in [8], in assay [16] and in assay [12] was “inactive” in each case. Further, the figures for the Potency in assay [13] and in [19] were 14.8 µM (active) and 41.8 nM (active), respectively.
As for `CN(C)C(=O)[C@H](O)[C@H](Cc1ccccc1)NC(=O)c1cc2cc(Cl)ccc2[nH]1`, the result in assay [1] and in [2] was inactive. Moreover, the Potency in [4] was 4.18 µM (active); in assay [6], 6.62 µM (active); in assay [7], 16.6 µM (active); in assay [15], 16.6 µM (active); in [13], 1.66 µM (active). For the same compound, the Potency entry in assay [9] was “inactive”.
In the case of `COc1ccc(C2(C#N)CCC(C(=O)O)CC2)cc1OC1CCCC1` (configuration not stated), the call in [1] and in assay [2] was inactive. Moreover, the Potency result in assay [3], in assay [5], in assay [6], in assay [7], in assay [15] and in assay [8] was “inactive” each time. In addition, the Potency result in assay [16], in assay [18], in assay [19] and in [14] was “inactive” throughout. The Potency in assay [13] is 23.5 µM (active).
Take `CCN(CC)CCOc1ccc(Nc2ncc3cc(-c4c(Cl)cccc4Cl)c(=O)n(C)c3n2)cc1`: the Potency was 0.935 µM (active) in assay [3]; 1.32 µM (active) in assay [4]; 2.09 µM (active) in [5]; 0.166 µM (active) in [6]; 2.64 µM (active) in assay [7]; 0.166 µM (active) in [15]. Also, the Potency in assay [8] is 2.09 µM (active); in assay [16] it was 0.0332 µM (active); in [17], 105 nM (active); in assay [9] it was 1.32 µM (active); in [18] it was 118 nM (active); in assay [20] it was 83.3 nM (active). The Potency in assay [12] is 5.9 µM (active); in [13] it was 0.0209 µM (active); in [19], 132 nM (active); in assay [14], 2.35 µM (active).
Regarding `Nc1nc(N)c(N=O)c(OCC2CCCCC2)n1`, the Potency is 18.7 µM (active) in assay [3]; 4.18 µM (active) in assay [4]; 10.5 µM (active) in assay [5]; 13.2 µM (active) in assay [6]; 14.8 µM (active) in assay [7]; 5.26 µM (active) in assay [15]. Also, the Potency in assay [8] was 13.2 µM (active); in [16], 6.62 µM (active); in assay [17], 2640 nM (active); in [10], 5260 nM (active); in [11], 16.6 µM (active); in assay [13], 5.9 µM (active). Besides, the Potency in assay [19] is 6620 nM (active); in [14] it was 13.2 µM (active).
Consider `OC(CN1CCN(c2cccc(Cl)c2)CC1)C(c1ccccc1)c1ccccc1` (configuration not stated), for which the outcome in assay [1] and in [2] was inactive. Further, the Potency result in assay [3], in assay [5], in assay [15], in assay [16] and in assay [18] was “inactive” in each case.

Source of the values: PubChem BioAssay (NCATS).
